Compound activity deposited in PubChem BioAssay by several laboratories.
D1 allo mod: D1 dopamine receptor (human) allosteric modulation; P21728; HEK293 D1, CRE-luciferase, dopamine EC30 potentiation; actives deviate in either direction; B-score at 10 µM; 5.9% of 58,000 active; AID 641;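 active = luminescence count or its row- and column-corrected plate score outside the 99.7% band of the plate's sample wells, on either side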
Candida biofilm: kills Candida albicans biofilms; C. albicans biofilm + clotrimazole, Alamar Blue; inhibition, % at 6 µM; 0.14% of 85,000 active; AID 834;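 active = inhibition above 20%; inactive = inhibition below 20%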;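 note: preformed 24 hr biofilms exposed to compound for 48 hr; 0% = biofilm without compound and 100% = blank killed by clotrimazole plus chlorhexidine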
TNAP act mid DEA: activators of human TNAP at intermediate phosphate acceptor; P05186; activation factor at 20 µM; 64,000 tested, under 10 active; purified TNAP, CDP-star luminescence, 100 mM DEA, 30 min; active compounds read high; scale: 0 levamisole-inhibited, 1 vehicle-only enzyme;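 active = activation factor of at least 2 at 20 µM, relative to controls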
HePTP inh: inhibitors of human HePTP phosphatase; P35236; recombinant HePTP phosphatase activity, OD absorbance; inhibition, % at 20 µM; 0.64% of 110,000 active; AID 521; in the data active = inhibition above about 50%;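 note: plate controls were vehicle for no effect and reference inhibitor for full effect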
hDAT+cocaine: modulates human dopamine transporter uptake under cocaine; Q01959; 1.3% of 110,000 active; AID 449768; B-score at 10 µM; LLC-PK1 hDAT cells, [14C]-dopamine uptake with cocaine IC80; actives deviate in either direction;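 active = Z score or B-score, a plate-position-corrected score, falls beyond the plate's 99.7% confidence bounds, in either direction; inactive = both scores lie inside the 99.7% bounds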;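 note: scored against the spread of the other compound wells on the same plate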
Target sequence (Q01959 whole entry, looked up): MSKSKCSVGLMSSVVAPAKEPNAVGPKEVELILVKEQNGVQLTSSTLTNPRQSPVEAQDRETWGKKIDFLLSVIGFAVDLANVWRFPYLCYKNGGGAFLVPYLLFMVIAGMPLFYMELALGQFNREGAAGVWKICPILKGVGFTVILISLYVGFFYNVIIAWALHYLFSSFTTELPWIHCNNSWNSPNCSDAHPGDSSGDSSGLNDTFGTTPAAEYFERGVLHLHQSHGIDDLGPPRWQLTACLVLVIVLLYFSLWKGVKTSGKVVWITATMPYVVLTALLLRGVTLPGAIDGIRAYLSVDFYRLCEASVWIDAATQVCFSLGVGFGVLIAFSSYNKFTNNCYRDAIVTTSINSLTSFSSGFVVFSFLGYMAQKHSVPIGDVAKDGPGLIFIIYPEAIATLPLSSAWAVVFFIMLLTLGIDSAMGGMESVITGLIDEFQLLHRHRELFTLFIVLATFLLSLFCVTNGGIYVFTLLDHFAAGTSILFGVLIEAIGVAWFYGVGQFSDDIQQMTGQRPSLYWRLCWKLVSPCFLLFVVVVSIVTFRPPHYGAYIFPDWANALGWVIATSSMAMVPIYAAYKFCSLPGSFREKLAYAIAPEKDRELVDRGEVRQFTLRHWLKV
PLAP activator: activates human placental alkaline phosphatase; AID 696; purified PLAP enzyme, luminescent substrate read-out; active compounds read high; 1.2% of 96,000 active; activation fold at 20 µM; in the data active = activation fold above about 2
* hit, by the source's call; / = no result given. This is one part of a sample in which hits are shown more often than they occur.

SMILES | D1 allo mod | Candida biofilm | TNAP act mid DEA | HePTP inh | hDAT+cocaine | PLAP activator
O=C(NC1CCC(NC(=O)C(F)(F)C(F)F)CC1)C(F)(F)C(F)F (stereo not drawn) | -3.2* | 12 | 1 | 4 | 0.48 | 1
COc1ccc(Cc2nnc3c4cnn(C)c4ncn23)cc1 | 0.54 | 7 | 0.7 | 1 | -7.4* | 1
O=C(CC1S/C(=N\N=C\c2cccs2)NC1=O)Nc1ccc(C(=O)O)cc1 (stereo not drawn) | / | / | / | 90* | / | /
Cc1oc(C(C)(C)C)cc1C(=O)Nc1ccc(O)c(C(=O)O)c1 | / | / | / | 7 | / | /
CCC1CCc2c(sc(NC(=O)COc3ccc(Cl)cc3Cl)c2C(N)=O)C1 (stereo not drawn) | / | / | / | 5 | / | /
CCN(CC)S(=O)(=O)c1ccc(NC(=O)CCC2CCCCC2)cc1 | / | / | / | / | -0.21 | 2.9*
Cc1cc(C(=O)NCCN2CCN(c3cccc(Cl)c3)CC2)n(-c2ccccc2)n1 | -3.2* | -2 | 0.9 | 9 | -0.19 | 1.6
O=C(c1cc2ccccc2oc1=O)N(Cc1cccs1)Cc1ccccc1Cl | / | 6 | / | / | 2.5* | /
Cc1[nH][nH]c(=O)c1C(c1ccc(-c2ccc(Cl)cc2Cl)o1)c1c(C)[nH][nH]c1=O | / | / | / | / | -0.56 | 2.7*
CCN1C(=O)C(=Cc2ccc(-c3cccc(C(=O)O)c3)o2)C(=O)N(CC)C1=S | / | / | / | 15 | / | /
NC(N)=NS(=O)(=O)c1ccc(N/C=C2/CCCCC2=O)cc1 | / | / | / | -1 | / | /
Cc1cc2nc(-c3ccc(NC(=S)NC(=O)c4ccco4)cc3)oc2cc1C | / | / | / | -1 | / | /
CCOC(=O)c1c(NC(=O)Cc2ccc(OC)cc2)sc(C(=O)Nc2ccc(C)c(Cl)c2)c1C | / | / | / | -8 | / | /
CCOC(=O)N1CCC(N2C(=O)c3ccccc3C2Nc2ccc3c(C)cc(=O)oc3c2)CC1 (stereo not drawn) | 0.91 | 16 | 0.9 | 13 | 0.54 | 1.6
Cc1cc(=O)n2nc(-c3ccccc3)sc2n1 | -0.8 | 2 | 0.9 | 2 | -2.7* | 1
O=C(CCS(=O)(=O)c1cccc2nsnc12)NCc1ccccc1 | 0.52 | 13 | 0.9 | -8 | -8.2* | /
CCC1C(=O)N(c2nc(C)cc(C)n2)N=C1C (stereo not drawn) | / | 3 | / | / | -1 | 1.2
CCc1ccc(-c2nc(CN3CCC(C(=O)NCCc4ccc(OC)c(OC)c4)CC3)c(C)o2)cc1 | 0.96 | / | 1.4 | -4 | 0.074 | 2.4*
O=C(NC(NC(=S)Nc1ccc(Br)cc1)C(Cl)(Cl)Cl)c1ccccc1F (stereo not drawn) | / | / | / | 103* | / | /
Cc1sc2nc(C(C)C)oc(=O)c2c1C | / | 6 | / | / | -1.2 | 0.9
COc1ccc(NC(=O)c2c(C)c(-c3ccc(C)cc3)nc3ccccc23)c(OC)c1 | / | / | / | -4 | / | /
O=C1NCCN1Cc1ccc(F)cc1 | / | 3 | / | / | -1.3 | 1
O=C(CSc1nnc2c(n1)[nH]c1ccc(F)cc12)OCc1ccccc1 | -0.63 | 4 | 0.9 | 3 | -8.6* | 0.9
Cc1ccc2nc3c(cc2c1)c(NC(=O)c1ccccn1)nn3CC(C)C | / | 8 | / | / | -0.13 | 2.3*
O=C(CSc1nc2ccccc2[nH]1)N/N=C/c1ccccc1[N+](=O)[O-] | / | / | / | -3 | / | /
SMILES | D1 allo mod | Candida biofilm | TNAP act mid DEA | HePTP inh | hDAT+cocaine | PLAP activator
O=C(N/N=C/c1cc([N+](=O)[O-])c(N2CCOCC2)cc1N1CCOCC1)Nc1ccccc1 | / | / | / | -12 | / | /
CSc1n[nH]c(NC(=O)c2cc(F)c(F)c(F)c2F)n1 | / | / | / | 0 | / | /
O=C(O)c1ccccc1C=Nc1ccc2[nH]c(=O)[nH]c2c1 | / | / | / | -12 | / | /
COc1ccccc1C(=O)N1CCN(C=O)CC1 | / | / | / | 9 | / | /
CCc1ccc(OCCNC(=O)c2ccccc2SCc2ccc(F)cc2)cc1 | / | / | / | / | / | 0.9
CCC(C)Nc1nc2c(c(=O)n(C)c(=O)n2C)n1Cc1cccc(C)c1 (stereo not drawn) | -0.096 | 6 | / | / | 0.23 | /
CCN1CCN(CC(=O)N2c3ccccc3CC2C)CC1 (stereo not drawn) | / | 1 | / | / | -0.67 | 0.9
CC(C)c1nc2oc3c(NCc4ccccn4)ncnc3c2c2c1COC(C)(C)C2 | 8.7* | / | 1 | 11 | / | /
CCCCn1c(CCn2nc(C)c(Br)c2C)n[nH]c1=S | / | / | / | / | -0.15 | 2.1*
N=c1c2c(-c3ccccc3)c(-c3ccccc3)n(Cc3ccco3)c2ncn1Cc1ccccc1 | / | 43* | / | / | 2.4 | 1.5
Cc1cc(/C=C2/NC(=S)NC2=O)c(C)n1-c1cccc(Cl)c1 | / | / | / | -5 | / | /
O=C(COc1ccccc1)N1CCN(c2nnc(-c3ccccc3)c3ccccc23)CC1 | 0.35 | 0 | 0.9 | -25 | 0.023 | 1.2
Cc1nc2c(c(=O)n1CCC(C)C)c1nc3ccccc3nc1n2Cc1ccc2c(c1)OCO2 | 8.8* | 3 | 0.9 | -4 | 0.069 | 1.3
COc1ccc(/C=N/Nc2nc3ccccc3o2)cc1O | / | / | / | / | 1.4 | 2.1*
CCOC(=O)C1=C(c2ccccc2)OC(N)=C(C#N)C1C1CCCCC1 (stereo not drawn) | / | 1 | / | 2 | -1.7* | 0.9
COc1cccc(C2NC(=O)NC(C)=C2C(=O)Nc2cccc(Cl)c2)c1 (stereo not drawn) | / | / | / | 4 | / | /
CC(C)Oc1ccccc1NC(=O)c1ccccc1SCc1ccc(F)cc1 | / | / | / | 92* | / | /
CCCCc1c(C)nc(N/N=C/c2ccc(OC)c(OC)c2)[nH]c1=O | / | / | / | 6 | / | /
CCCn1c(SCC(=O)N2CCCc3ccccc32)nc2c1c(=O)n(C)c(=O)n2C | 4.2* | 7 | 0.9 | 5 | / | 1.7
Cn1c(COc2ccc3ccccc3c2)nc2ccccc21 | / | / | / | 1 | / | /
Cc1ccccc1C(=O)NNC(=O)Cc1cccc2ccccc12 | / | 2 | / | / | -0.72 | 2*
O=C(/C=C/Nc1ccccn1)c1ccc(Br)cc1 | / | / | / | -16 | / | /
Cc1ccc(N=Cc2c(C(F)(F)F)[nH]n(-c3ccccc3)c2=O)cc1 | / | / | / | 64* | / | /
CCN(CC)S(=O)(=O)c1csc(C(=O)NCc2ccccc2)c1 | / | 11 | 1 | -4 | 2.6* | 1
COC(=O)CSC1=C(C#N)C(c2cccc(F)c2)CC(=O)N1 (stereo not drawn) | 0.16 | -4 | 0.9 | -2 | -0.32 | 0.9
SMILES | D1 allo mod | Candida biofilm | TNAP act mid DEA | HePTP inh | hDAT+cocaine | PLAP activator
Brc1ccc(/C=N/c2ncn[nH]2)cc1 | / | / | / | -13 | / | /
CC(C)c1ccc(NC(=O)c2ccc(CN3CCOCC3)cc2)cc1 | / | / | / | 34 | / | /
O=C(CSc1cn(CCNC(=O)c2cccs2)c2ccccc12)NCC1CCCO1 (stereo not drawn) | / | 33* | 0.9 | 2 | -0.48 | 1.1
Cc1cccnc1Nc1nc(-c2ccc(O)cc2)cs1 | / | 5 | / | / | 4.6* | 1.3
COC(=O)c1cc2c(C)c(C)c3ccccn3c-2c1C(=O)OC | / | / | / | / | -9.1* | 0.8
CC(C)(C)C1CCc2c(sc(NC(=O)C3CC4CCC3C4)c2C(N)=O)C1 (stereo not drawn) | / | / | / | 97* | / | /
Cc1ccc(CN2CCN(/N=C/C=C\c3ccco3)CC2)cc1 | / | / | / | 103* | / | /
CCn1cc(C(=O)N2CCN(c3ccccn3)CC2)c2cc(OC)c(OC)cc2c1=O | 0.39 | 10 | 1 | 2 | -8.7* | 1.7
O=C(O)c1ccc(N=Cc2ccc([N+](=O)[O-])s2)cc1 | / | / | / | 6 | / | /
CCOC(=O)c1c(NC(=O)c2ccc(Br)o2)sc(C)c1CC | 0.84 | -4 | 0.9 | -94 | 1.1 | 1.4
Cc1ccc(S(=O)(=O)NCCC(=O)NCc2ccc3c(c2)OCO3)cc1C | 1.3 | 10 | 1 | 3 | 0.19 | 1
